Laboratory results: the supplement of paper PMC3842684

tested on: P. falciparum NF54-pfs16-GFP late (IV-V) stage gametocytes; assay: relative % inhibition of viable gametocyte number; higher = more gametocytocidal; conditions: 0.5 µM; stage: late (IV-V) gametocyte; incubation 72 h
In short: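 Magnet-isolated NF54 pfs16-GFP gametocytes at early (I/IIa, day 2) or late (day 8) stage were exposed to compound at 5 or 0.5 µM for 72 h at 37°C, 5% CO2, 5% O2, at 10% parasitaemia and 0.1% haematocrit. Elongated GFP objects with MitoTracker Red signal above cut-off were counted as viable by confocal imaging. Relative inhibition was normalised to in-plate vehicle and positive-control wells.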

SMILES	relative % inhibition
COc1ccc(Nc2nc(NN=Cc3ccc(O)cc3)nc(Nc3ccc([N+](=O)[O-])cc3)n2)cc1	-4.05%
COc1cccc(C=Cc2nc(=O)c3ccccc3o2)c1OC	50.6%
O=C(Nc1ccccc1O)c1ccc(Oc2cccc(C(=O)Nc3ccccc3O)c2)cc1	14.1%
COc1ccccc1N1C(=N)SC(=Cc2ccc(OCc3ccccc3F)cc2)C1=O	32.6%
O=C(Nc1ccc(Cl)c(Cl)c1)Nc1ccc(Cl)c(Cl)c1	17.5%
C[n+]1c2ccccc2nc2ccc(NCCO)cc21	13.2%
COc1cc(SC)ccc1C(=O)N1CCCC(C)C1 (stereo unspecified)	5.64%
O=c1nc(C=Cc2ccc(Br)cc2)oc2ccccc12	4.47%
COc1ccc2c(c1)OC(O)(C(F)(F)C(F)(F)F)CC2=O (stereo unspecified)	8.91%
CCOC(=O)c1cn(CC)c2cc(N(C)CCc3ccc(OC)c(OC)c3)c(F)cc2c1=O	72.3%
CCOc1cccc(C(=O)Nc2ccc(-c3nc4ccccc4[nH]3)cc2)c1	4.79%
CCOc1c(Cl)cc(CNCC(O)c2ccccc2)cc1OC (stereo unspecified)	36.5%
O=C(Nc1cccc(C2=NCCN2)c1)Nc1cccc(C2=NCCN2)c1	10.7%
O=C(NCCCN1CCC(N2CCCCC2)CC1)C1=Cc2cc(Br)ccc2OC1	-12.5%
Cc1ccc(CN2CCC(C(=O)Nc3ccc(-c4cc5ccccc5[nH]4)cc3)CC2)o1	3.47%
COc1ccc2c(c1OC)C(=O)N1c3ccccc3N=C(c3ccc(C)cc3)CC21 (stereo unspecified)	-8.16%
CCN(CC)S(=O)(=O)c1ccc(-c2csc(Nc3ccc(C)c(C)c3)n2)cc1	42.2%
CCOC(=O)c1cnc2ccc(OC)cc2c1Nc1ccc(N2CCN(C)CC2)cc1	11.9%
CCc1ccc(Nc2cc(C)nc3nc(C)nn23)cc1	4.51%

SMILES	relative % inhibition
COc1cccc(O)c1CN1CCC2(CCCN(Cc3ccc(F)cc3)C2)C1 (stereo unspecified)	17.2%
O=C(Nc1ccc(CN2CCOCC2)cc1)c1ccc(-c2ccc(Br)cc2)o1	27.9%
CCCCC(O)(c1ccc(Cl)cc1)C(CN1CCOCC1)c1ccc(Cl)cc1 (stereo unspecified)	-3.8%
O=C(NCC(c1ccsc1)N1CCCCCC1)c1ccc(C(F)(F)F)cc1 (stereo unspecified)	-0.775%
COc1ccc2nc(N)nc(C)c2c1	10.6%
COc1ccc(C(=O)Nc2ccc(Cl)cc2C(=O)Nc2ccncc2)cc1	-6.74%
COCCn1c(C)nc2ccccc2c1=O	43.2%
O=C1c2ccc3c4c(ccc(c24)C(=O)N1CCCCO)C(=O)N(CCCCO)C3=O	5.48%
N=c1c2ccccc2nnn1-c1cccc(C(F)(F)F)c1	14.7%
Cc1ccc(C2CC(C(F)(F)F)n3nc(C(=O)N4CCN(C(c5ccccc5)c5ccccc5)CC4)cc3N2)cc1 (stereo unspecified)	17.1%
CN(C)CCCNCc1ccc(-c2ccc(F)c(Cl)c2)o1	7.27%
CC(O)(c1ccc(Cl)cc1)C(CN1CCCCC1)c1ccccc1 (stereo unspecified)	14%
OC(CNCC1CCCO1)Cn1c2ccc(Cl)cc2c2cc(Cl)ccc21 (stereo unspecified)	45.5%
COc1ccc2c(=O)cc(C(Cl)(Cl)Cl)oc2c1	8.37%
COc1ccc(C2c3ccc4ccccc4c3Oc3ncn(CCCN(C)C)c(=N)c32)cc1 (stereo unspecified)	108%
CCC(c1ccccc1)c1nn2c(-c3cccs3)nnc2s1 (stereo unspecified)	8.5%
COc1cccc(C(=O)Nc2ccc(-c3nc4ccccc4[nH]3)cc2)c1	20%
CCOc1ccc(-n2cc(-c3ccccc3)c3c(SCc4cc(C)ccc4C)ncnc32)cc1	11.3%
Cc1cc(N2CCN(C3CCCC3)CC2)n2c(nc3ccccc32)c1C#N	11.3%

same assay, conditions: 5 µM; stage: late (IV-V) gametocyte; incubation 72 h

SMILES	relative % inhibition
COc1ccc(Nc2nc(NN=Cc3ccc(O)cc3)nc(Nc3ccc([N+](=O)[O-])cc3)n2)cc1	31.8%
COc1cccc(C=Cc2nc(=O)c3ccccc3o2)c1OC	94%
O=C(Nc1ccccc1O)c1ccc(Oc2cccc(C(=O)Nc3ccccc3O)c2)cc1	8.35%
COc1ccccc1N1C(=N)SC(=Cc2ccc(OCc3ccccc3F)cc2)C1=O	69.4%
O=C(Nc1ccc(Cl)c(Cl)c1)Nc1ccc(Cl)c(Cl)c1	48.8%
C[n+]1c2ccccc2nc2ccc(NCCO)cc21	4.26%
COc1cc(SC)ccc1C(=O)N1CCCC(C)C1 (stereo unspecified)	6.01%
O=c1nc(C=Cc2ccc(Br)cc2)oc2ccccc12	101%
COc1ccc2c(c1)OC(O)(C(F)(F)C(F)(F)F)CC2=O (stereo unspecified)	10.1%
CCOC(=O)c1cn(CC)c2cc(N(C)CCc3ccc(OC)c(OC)c3)c(F)cc2c1=O	97.7%
CCOc1cccc(C(=O)Nc2ccc(-c3nc4ccccc4[nH]3)cc2)c1	17.9%
CCOc1c(Cl)cc(CNCC(O)c2ccccc2)cc1OC (stereo unspecified)	57.1%
O=C(Nc1cccc(C2=NCCN2)c1)Nc1cccc(C2=NCCN2)c1	-30.3%
O=C(NCCCN1CCC(N2CCCCC2)CC1)C1=Cc2cc(Br)ccc2OC1	19.4%
Cc1ccc(CN2CCC(C(=O)Nc3ccc(-c4cc5ccccc5[nH]4)cc3)CC2)o1	-13.5%
COc1ccc2c(c1OC)C(=O)N1c3ccccc3N=C(c3ccc(C)cc3)CC21 (stereo unspecified)	5.82%
CCN(CC)S(=O)(=O)c1ccc(-c2csc(Nc3ccc(C)c(C)c3)n2)cc1	42.2%
CCOC(=O)c1cnc2ccc(OC)cc2c1Nc1ccc(N2CCN(C)CC2)cc1	19.4%
CCc1ccc(Nc2cc(C)nc3nc(C)nn23)cc1	16.9%

SMILES	relative % inhibition
COc1cccc(O)c1CN1CCC2(CCCN(Cc3ccc(F)cc3)C2)C1 (stereo unspecified)	98.8%
O=C(Nc1ccc(CN2CCOCC2)cc1)c1ccc(-c2ccc(Br)cc2)o1	4.05%
CCCCC(O)(c1ccc(Cl)cc1)C(CN1CCOCC1)c1ccc(Cl)cc1 (stereo unspecified)	40.8%
O=C(NCC(c1ccsc1)N1CCCCCC1)c1ccc(C(F)(F)F)cc1 (stereo unspecified)	5.04%
COc1ccc2nc(N)nc(C)c2c1	-4.54%
COc1ccc(C(=O)Nc2ccc(Cl)cc2C(=O)Nc2ccncc2)cc1	3.3%
COCCn1c(C)nc2ccccc2c1=O	16.8%
O=C1c2ccc3c4c(ccc(c24)C(=O)N1CCCCO)C(=O)N(CCCCO)C3=O	4.35%
N=c1c2ccccc2nnn1-c1cccc(C(F)(F)F)c1	46.2%
Cc1ccc(C2CC(C(F)(F)F)n3nc(C(=O)N4CCN(C(c5ccccc5)c5ccccc5)CC4)cc3N2)cc1 (stereo unspecified)	-7.7%
CN(C)CCCNCc1ccc(-c2ccc(F)c(Cl)c2)o1	20.8%
CC(O)(c1ccc(Cl)cc1)C(CN1CCCCC1)c1ccccc1 (stereo unspecified)	22.3%
OC(CNCC1CCCO1)Cn1c2ccc(Cl)cc2c2cc(Cl)ccc21 (stereo unspecified)	75.6%
COc1ccc2c(=O)cc(C(Cl)(Cl)Cl)oc2c1	15.5%
COc1ccc(C2c3ccc4ccccc4c3Oc3ncn(CCCN(C)C)c(=N)c32)cc1 (stereo unspecified)	115%
CCC(c1ccccc1)c1nn2c(-c3cccs3)nnc2s1 (stereo unspecified)	12.4%
COc1cccc(C(=O)Nc2ccc(-c3nc4ccccc4[nH]3)cc2)c1	-5.77%
CCOc1ccc(-n2cc(-c3ccccc3)c3c(SCc4cc(C)ccc4C)ncnc32)cc1	19.7%
Cc1cc(N2CCN(C3CCCC3)CC2)n2c(nc3ccccc32)c1C#N	6.77%
